High-throughput results deposited in PubChem by National Center for Advancing Translational Sciences (NCATS).
Only some compounds are listed: those with a hit (about 2.7% of all), similar ones and a draw of the others.
gsp antag: antagonizes gsp, the McCune-Albright syndrome mutation; Potency, µM (doses to about 76.9 µM), most hits filed as inhibitors; gsp-mutant cells, cAMP HTRF, 30 min; actives 0.4% (n = 340,000); calls by dose curve; cell line not stated here;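 further: intracellular cAMP measured with PDE inhibitor Ro 20-1724 present during compound exposure; nearly all actives have a fitted effect of over 65% in size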
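Cells in G418 medium, seeded 16-24 h, 37C; buffer exchange to DPBS + 1 mM CaCl2, 0.5 mM MgCl2, 0.05% BSA; cpds in DMSO + […] (300 uM stock), 30 min 37C; HTRF cAMP detection.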
pAkt inh: Akt phosphorylation inhibition | Neuro2A IGF-stimulated pAkt S473 HTRF, 20 min; stronger effect = lower value | activity change, % for hits at 50 µM | actives 0.32% (n = 360,000) | AID 651550; in the data active means activity change below about -80%; inconclusive means mostly about -51% to -80%
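Neuro2A cells (4,500/well, DMEM with 0.5% FBS) were treated with compound at a single 50 µM final concentration, stimulated with 6 nM IGF for 20 min at 37 °C, and lysed. Phospho-Akt Ser473 was read by HTRF as 665/615 ratio ×10^4.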
RXFP1 ag: activates the human relaxin receptor RXFP1. Q9HBX9. HEK293T-RXFP1 cAMP TR-FRET, 30 min; response scale: percent of porcine relaxin response, buffer zero. Potency, µM (doses to about 57.5 µM), most hits filed as activators. actives 0.3% (n = 370,000); active means well fitted activation curve with a large enough effect; inconclusive means small, poorly fitted or top-dose-only effect; further: nearly all actives have a fitted effect of over 60% in size
Target sequence (Q9HBX9 whole entry, looked up): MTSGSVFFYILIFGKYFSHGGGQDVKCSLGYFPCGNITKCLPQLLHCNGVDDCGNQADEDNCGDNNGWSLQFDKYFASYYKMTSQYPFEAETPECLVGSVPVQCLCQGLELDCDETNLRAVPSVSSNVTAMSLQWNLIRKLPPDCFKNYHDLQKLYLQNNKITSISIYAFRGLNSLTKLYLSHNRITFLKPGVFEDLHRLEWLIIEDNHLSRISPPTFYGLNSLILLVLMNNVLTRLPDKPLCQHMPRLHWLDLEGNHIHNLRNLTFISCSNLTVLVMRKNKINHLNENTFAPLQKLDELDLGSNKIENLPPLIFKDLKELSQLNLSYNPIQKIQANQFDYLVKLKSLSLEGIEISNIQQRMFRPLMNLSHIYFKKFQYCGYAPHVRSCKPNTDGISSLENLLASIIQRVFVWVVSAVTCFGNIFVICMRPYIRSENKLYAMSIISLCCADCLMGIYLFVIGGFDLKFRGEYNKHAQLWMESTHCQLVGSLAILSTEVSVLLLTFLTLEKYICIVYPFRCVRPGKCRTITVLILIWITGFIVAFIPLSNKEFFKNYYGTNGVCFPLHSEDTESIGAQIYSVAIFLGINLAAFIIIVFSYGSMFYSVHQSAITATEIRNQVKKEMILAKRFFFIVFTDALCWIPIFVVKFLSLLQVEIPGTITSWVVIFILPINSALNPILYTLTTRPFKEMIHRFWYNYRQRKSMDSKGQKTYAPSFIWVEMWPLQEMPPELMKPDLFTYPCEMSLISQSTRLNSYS
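cAMP rise read by TR-FRET after 30 min, 37C compound exposure (up to 58 uM) in RXFP1-transfected HEK293 cells with Ro 20174 present. EC50 from Hill-equation fits, with 29 nM porcine relaxin as 100% and buffer as basal.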
gsp ag: agonists of gsp mutant (McCune-Albright syndrome) | gsp mutant cells, cAMP HTRF, 30 min | Potency, µM (doses to about 76.9 µM), most hits filed as activators | actives 0.13% (n = 340,000); active means well fitted activation curve with a large enough effect; inconclusive means small, poorly fitted or top-dose-only effect, or another doubt; inactive means no such curve, though single readings can be large or run the other way; cell line not stated here;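 further: phosphodiesterase inhibitor Ro 20-1724 added with compounds to block cAMP breakdown; nearly all actives have a fitted effect of over 60% in size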
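Cells stably selected in G418 were plated at 2000/well, grown 16-24 hr, then given compounds in DMSO with the PDE inhibitor […] (300 uM solution added) for 30 min at 37C; cAMP was read by HTRF.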
ClpP mod: qHTS Assay for Activators of ClpP; ATP-dependent Clp protease proteolytic subunit (Bacillus subtilis (strain 168)), P80244; purified B. subtilis ClpP, FRET peptide cleavage, 20 min; Potency, µM (top dose mostly 57.5 µM); actives 1.9% (n = 340,000); AID 651965, 2013; active means well fitted falling curve with a large enough effect; inconclusive means small, poorly fitted or top-dose-only effect; inactive means no such curve, though single readings can be large or run the other way; further: the source files actives as falling curves though it sought activators and does not explain the sign; nearly all actives have a fitted effect of over 65% in size
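FRET quenching reversal measured ClpP activation: 10 microg/mL B. subtilis ClpP at pH 8 with the FRET-FV decapeptide, read at 430 nm after 320 nm excitation. The 20-min minus 0-min signal was scaled between DMSO/no-enzyme wells and ADEP (5.8 microM final).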
RXFP1 antag: antagonists of human relaxin receptor RXFP1 | activity change, negative = inhibition, % at 57.5 µM | AID 1259400 | HEK293-RXFP1, relaxin-stimulated cAMP HTRF, 30 min; stronger effect = lower value | actives 0.59% (n = 350,000) | Q9HBX9;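 active means activity change of -60% or lower, but not beyond a set lower limit; inconclusive means change between -60% and -40%, or beyond the set limit; inactive means change above -40%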
Hits are given with their value; . = inactive; ? = inconclusive; / = not tested or not shown; ! = a repeat was not active; [ ] = dose if it differs, or a comment.

SMILES | gsp antag | pAkt inh | RXFP1 ag | gsp ag | ClpP mod | RXFP1 antag
CC[C@@]1(O)C(=O)OCc2c1cc1n(c2=O)Cc2cc3c(NC(=O)CN)cccc3nc2-1 | . | . | 14µM | .[15.4 µM] | . | .
CCOC(=O)c1ccc(N2CCN(c3ccccc3F)CC2)c(NC(=O)Nc2ccc(Cl)c(Cl)c2)c1 | / | / | . | / | ? | .
O=c1c2ccccc2nc(N2CCCC2)n1-c1ccc(Cl)cc1 | . | . | . | . | 22µM | .
Cc1cc(C(C#N)c2ccc(Cl)cc2)c(Cl)cc1NC(=O)c1cc(I)cc(I)c1O (configuration not stated) | ? | . | . | / | . | -112
C=CCc1c(C)nc(C)nc1N/N=C/c1ccc(N(C)C)cc1 | . | . | . | . | 20µM | .
O=C(COC(=O)c1ccc(O)cc1)Nc1ccc(Cl)cc1C(=O)c1ccccc1 | . | . | . | .[15.4 µM] | / | ?
O=C1NC(=O)N(c2ccccc2)C(=O)/C1=C/c1ccc(Sc2ccccc2)o1 | . | . | . | ? | . | -109
O=c1c(-c2ccccc2)c(O)c2ccccc2n1-c1ccccc1 | . | . | . | .[15.4 µM] | ? | .
COc1ccc(CN2C(=O)NC(=O)/C(=C\c3ccco3)C2=O)cc1 | . | . | . | . | / | .
C[C@@H]1CN([C@@H](C)CO)C(=O)CCCn2nncc2CO[C@H]1CN(C)C(=O)Nc1ccc(N2CCCCC2)cc1 | / | . | / | . | . | .
O=S(=O)(CCN1CCN(c2ccccn2)CC1)c1ccc(Cl)cc1Cl | . | . | . | .[15.4 µM] | ? | .
O=C1CC(C(=O)N2CCC3(CC2)OCCO3)CN1CCc1ccccc1 (configuration not stated) | . | . | . | . | . | .
CC[n+]1c(-c2ccccc2)c2cc(N)ccc2c2ccc(N)cc21 | ? | . | / | . | . | -85!
CCN1/C(=C\C=C\C2=[N+](CC)c3ccccc3C2(C)C)C(C)(C)c2ccccc21 | . | . | . | .[15.4 µM] | . | -73
Cc1ccc(N2CCN(C(=O)c3cn(CC4CCCCC4)nn3)C(C)C2)cc1 (configuration not stated) | . | . | / | ? | . | .
CCCC/C(=N/O)c1c(C)[nH]c2ccccc12 | . | . | . | .[15.4 µM] | 28µM | .
CC(=O)N1CCC2(CC1)CC(=O)c1cc(OCC(=O)N3CCN(C)CC3)ccc1O2 | . | . | . | ? | 20µM | .
COc1ccccc1CNCC(=O)Nc1cc(S(=O)(=O)N2CCCCC2)ccc1C | . | . | / | .[15.4 µM] | 8.9µM | .
CCOP(=O)(OCC)C(O)c1cccc([N+](=O)[O-])c1 (configuration not stated) | . | . | . | ? | . | .
CN(C)CCc1c[nH]c2cccc(O)c12 | / | / | / | / | / | .
CCOc1ccc(-c2cc(C)[n+](CCc3ccc(OC)c(OC)c3)c(-c3ccc(OCC)cc3)c2)cc1 | . | . | . | .[15.4 µM] | ? | -84
Cn1c(O)c(Cc2ccc(OCc3ccccc3)cc2)c(=O)n(C)c1=O | 7.1µM | . | . | . | . | .
CCN(CC)c1ccc(CC2C(=O)N(C)C(=O)N(C)C2=O)cc1 | . | . | . | . | 8.9µM | .
CCOP(=O)(OCC)c1ccc(OP(=O)(c2cccc([N+](=O)[O-])c2)c2cccc([N+](=O)[O-])c2)cc1 | . | . | . | .[15.4 µM] | 35µM | .
Oc1ccc(Cl)cc1Cc1ccccc1 | . | . | / | . | . | -82!
SMILES | gsp antag | pAkt inh | RXFP1 ag | gsp ag | ClpP mod | RXFP1 antag
O=[N+]([O-])c1cc([N+](=O)[O-])c2ccccc2c1 | / | / | / | / | / | .
C=CCN1C(=O)NC(=O)/C(=C\c2ccc(-c3ccccc3[N+](=O)[O-])o2)C1=O | . | . | . | .[15.4 µM] | / | -101
COc1ccc(/C=C2/C(=O)N(Cc3ccco3)C(=O)N(C(C)C)C2=O)cc1 | . | . | . | ? | . | .
Cc1ccc(NC(=O)c2cn(CCC#N)nc2-c2ccc3c(c2)OCCO3)c([N+](=O)[O-])c1 | . | . | . | . | 28µM | .
Cc1ccc(S(=O)(=O)N2CCCCC2)cc1NC(=O)CN1CC=C(c2ccccc2)CC1 | . | . | . | . | . | /
Oc1ccc(-[n+]2c(-c3ccccc3)cc(-c3ccccc3)cc2-c2ccccc2)cc1 | 50µM | . | . | / | . | /
CC(=O)N1CCC2(CC1)CC(=O)c1cc(OCC(=O)N3CCC4(CC3)OCCO4)ccc1O2 | . | . | . | . | . | .
Cc1ccccc1CN1C(=O)C(C)N=C(c2ccccc2)c2ccccc21 (configuration not stated) | / | / | . | / | . | -70
O=C(C1CC(=O)N(C2CCCCC2)C1)N1CCC2(CC1)OCCO2 (configuration not stated) | . | -110% | . | . | . | .
CC(=NCCc1ccccc1)c1c(O)n(C)c(=O)n(C)c1=O | . | . | . | .[15.4 µM] | / | .
CCN(CC)CCSc1nc2ccccc2c(=O)n1-c1ccc(Cl)cc1 | / | / | . | / | . | .
CCN1C(=O)C(=C2C=C(C)N(Cc3ccco3)C(C)=C2)C(=O)N(CC)C1=S | . | . | 28µM | ? | / | .
CN(C)c1ccc(/C=C/c2cc[n+](C)c3ccccc23)cc1 | ? | . | . | . | . | -95!
CN(C)c1ccc(/C=C/C=C/c2sc3ccccc3[n+]2C)cc1 | 28µM | . | . | . | / | ?
CCOC(=O)C1(c2ccccc2)CCN(CCc2ccc(N)cc2)CC1 | / | / | / | / | / | .
Cc1cccc2c1=NC(=O)/C(=C/c1c(O)[nH]c(=O)[nH]c1=O)C=2 | . | . | . | . | 13µM | .
CN1C(=O)C(=Cc2ccc(OCC(=O)Nc3ccccc3)cc2)C(=O)N(C)C1=O | . | . | . | . | 16µM | .
COc1ccc(-c2nc(C)c(CCNC(=O)C(=O)Nc3c(C)cccc3C)s2)cc1OC | / | / | ? | / | . | /
O=C1NC(=O)N(Cc2ccco2)C(=O)/C1=C\c1cccn1CCOc1ccc(Cl)cc1 | . | . | . | . | . | ?
COc1cc(OC)c(OC)cc1/C=C1/C(=O)NC(=O)N(Cc2ccccc2)C1=O | . | . | . | . | / | -64
C=CCOc1ccc(CC2C(=O)N(C)C(=O)N(C)C2=O)cc1 | . | . | . | . | . | .
FC(F)(F)c1cccc(CC2CN(Cc3ccccc3)Cc3ccccc3N2c2cc(Cl)cc(Cl)c2)c1 (configuration not stated) | / | . | / | . | . | .
CCCCCCCSc1cc(OC)c(CCNC)cc1OC | . | . | . | . | . | -70
